Activity calls are given as the source filed them. How the source made its calls: active means hit-call score of the fitted dose curve at least 0.9, where 1 is the maximum; inactive means score below 0.9.
Biological target: human Serotonin Receptor 5-HT6 Agonism, HTR6 (gene 3362) (UniProt P50406)
Assay: ERF_FR_GPCR_hHTR6: Eurofins (ERF) G Protein-Coupled Receptor (GPCR) Radioligand Binding LeadHunter Assay for human Serotonin Receptor 5-HT6 Agonism
Description: ERF_FR_GPCR_hHTR6 is a biochemical, single-readout assay that uses extracted gene-proteins in a cell-free assay. Measurements were taken 2 hour after chemical dosing in a 96-well plate. See 5-HT6 Human Serotonin GPCR Binding (Agonist Radioligand) Assay, Cerep.ERF_FR_GPCR_hHTR6 is an assay component calculated from the ERF_FR_GPCR_hHTR6 assay. It is designed to measure radioligand binding using a type of binding reporter as detected by scintillation counting with radiometry technology.Data from the assay component ERF_FR_GPCR_hHTR6 was analyzed at the assay endpoint, ERF_FR_GPCR_hHTR6, in the positive analysis fitting direction relative to DMSO as the negative control and baseline of activity. Using a type of binding reporter, gain-of-signal activity can be used to understand changes in binding as they relate to gene HTR6. To generalize the intended target to other relatable targets, this assay endpoint is annotated to the gpcr intended target family, where the subfamily is serotonin.
Human cells are incubated for 120 minutes at 37 C with [3H]LSD ligand (2 nM) and serotonin as control inhibitor. Test Sample Requirements: Minimum for 1) Screen: 60 ul of 10 mM stock -OR- 1 mg (pre-weighed) for 10 uM final testing. 2) Dose Response: 90 ul of 10 mM stock -OR- 1 mg (pre-weighed) for a top concentration at 10 uM.

human Serotonin Receptor 5-HT6 Agonism, HTR6 (gene 3362), sequence (P50406 whole entry, looked up): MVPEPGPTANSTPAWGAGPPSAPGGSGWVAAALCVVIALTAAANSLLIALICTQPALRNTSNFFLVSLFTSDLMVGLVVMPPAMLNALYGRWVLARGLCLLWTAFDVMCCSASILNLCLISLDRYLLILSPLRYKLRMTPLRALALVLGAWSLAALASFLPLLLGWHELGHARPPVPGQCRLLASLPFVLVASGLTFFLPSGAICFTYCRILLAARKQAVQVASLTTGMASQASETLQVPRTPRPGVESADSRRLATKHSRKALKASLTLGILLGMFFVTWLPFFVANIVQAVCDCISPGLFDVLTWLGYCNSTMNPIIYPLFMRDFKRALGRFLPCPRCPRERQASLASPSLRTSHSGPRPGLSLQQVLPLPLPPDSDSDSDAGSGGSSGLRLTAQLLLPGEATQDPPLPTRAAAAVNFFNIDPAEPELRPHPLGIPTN

Q: With `O=C(/C=C/c1ccc(O)cc1)CC(=O)/C=C/c1ccc(O)cc1` as the compound, how does the AC50 read?
A: The AC50 was 2.7 µM (active).
